A short description of assay [1]: Tanguay_ZF_120hpf_PIG_legacy: (Legacy) Oregon State University Tanguay Lab 120 Hour Post-fertilization zebrafish Assay for Pigmentation Malformation (AID 2283650). The method, boiled down:
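Pronase dechorionation at 4 hpf; embryos plated at 6 hpf, one per well; static exposure, sealed and foil-covered, 28C, to 120 hpf; pigmentation read by brightfield, binary; DMSO 0.64% baseline, 5uM trimethyltin chloride positive control.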

Assay [2] can be described thus: Tanguay_ZF_120hpf_SWIM_legacy: (Legacy) Oregon State University Tanguay Lab 120 Hour Post-fertilization zebrafish Assay for Swim Bladder Malformation (AID 2283654).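 Further: swim bladder malformation in each larva scored yes or no under brightfield.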 The essentials: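 Embryos lacking chorions were exposed individually and statically to test chemical from 6 to 120 hpf at 28C, with 0.64% DMSO as vehicle. At 120 hpf, swim bladder malformation was recorded as present or absent by brightfield microscopy.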

Assay [3] can be described thus: Tanguay_ZF_120hpf_TR_legacy: (Legacy) Oregon State University Tanguay Lab 120 Hour Post-fertilization zebrafish Assay for Touch Response (AID 2283667). The essentials: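 5D WT embryos; static exposure to 120 hpf, 28C, sealed/dark; DMSO 0.64% v/v final. TR scored present/absent; dead embryos excluded. Pos ctrl 5uM trimethyltin chloride.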
Assay [4] is described as follows: CCTE_Padilla_ZF_144hpf_TERATOSCORE: (Legacy) CCTE's 144 Hour Post-fertilization zebrafish Assay Teratoscore, Padilla Lab (AID 2283679; active means hit-call score of the fitted dose curve at least 0.9, where 1 is the maximum; inactive means score below 0.9;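 further: zebrafish embryos with chorions exposed by immersion from 6-8 hpf to 5 dpf with daily renewal; teratogenicity score from eye scoring of death hatching and malformations at 144 hpf; higher score means more developmental defects relative to DMSO baseline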). The essentials: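 Larvae scored by eye at 144 hpf for death, hatching and malformations after a day in clean Hanks'. Before that, daily-renewed exposure at 80 uM (0.4% DMSO, 26C) from roughly 6-8 hpf through 5 dpf, 4 embryos per chemical.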

Assay [5] can be described thus: Tanguay_ZF_120hpf_TRUN_legacy: (Legacy) Oregon State University Tanguay Lab 120 Hour Post-fertilization zebrafish Assay for Truncated Body (AID 2283655). The method, boiled down: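 Truncated body is recorded as a binary endpoint at 120 hpf by brightfield imaging of wild-type 5D larvae. Exposure runs statically from 6 hpf at 28C with 0.64% DMSO; embryos dying earlier are not scored.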

Assay [6] can be described thus: CCTE_Simmons_CellTiterGLO_HEK293T: Viability Assessment in CCTE's Assays for Thyroperoxidase (TPO) Inhibition, Simmons Lab (AID 2283665).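 Further: cells exposed to compound for 24 h before readout; actives reduce ATP signal below DMSO vehicle meaning cytotoxicity.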 The essentials:
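HEK293T cells in DMEM with 1% FBS were dosed with 8 concentrations (5 nM–87.5 uM final, 0.5% DMSO) for 24 hr at 37C; ATP content was read by CellTiter-Glo luminescence, loss-of-signal versus DMSO, three biological replicates.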

Assay [7] can be described thus: Tanguay_ZF_120hpf_CIRC_legacy: (Legacy) Oregon State University Tanguay Lab 120 Hour Post-fertilization zebrafish Assay for Circulatory Malformation (AID 2283651). The essentials: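 Tropical 5D wild-type embryos, dechorionated with pronase at 4 hpf, were placed singly in wells at 6 hpf and exposed statically at 28C to 120 hpf (0.64% DMSO final). Circulatory malformation was scored present/absent by brightfield microscopy.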

The values that follow come from PubChem BioAssay (EPA / NIEHS).

SMILES strings stand for the structures. Results filed as inconclusive are left out. The source made the active and inactive calls. How the source made its calls, unless noted: active means hit-call score of the fitted dose curve at least 0.9, where 1 is the maximum; inconclusive means response in the unintended direction; inactive means score below 0.9.

In the case of `CC(C)(C)C(O)(CCc1ccc(Cl)cc1)Cn1cncn1` (stereo not drawn), the result in assay [1], in assay [2] and in assay [3] was inactive. Further, the half-maximal activity concentration (AC50) in assay [4] is 52 µM (active).
As for `C=CCc1ccc2c(c1)OCO2`, the molecule was classed as inactive in assay [1], in assay [5] and in assay [3]. Moreover, in assay [6], the half-maximal activity concentration (AC50) is 66.7 µM (active).
For the molecule `CN(C)c1ccc(C(=O)c2ccc(N(C)C)cc2)cc1`, the half-maximal activity concentration (AC50) in assay [7] is 9.77 µM (active); in assay [2] it was 30.1 µM (active); in assay [6], 43.8 µM (active); in assay [3], 43.3 µM (active); in assay [4], 0.544 µM (active). Besides, the call in assay [5] was inactive.
On to `CCNS(=O)(=O)C(F)(F)C(F)(F)C(F)(F)C(F)(F)C(F)(F)C(F)(F)C(F)(F)C(F)(F)F`, for which the half-maximal activity concentration (AC50) was 46.8 µM (active) in assay [1], 17 µM (active) in assay [3] and 43.5 µM (active) in assay [4]. Moreover, the outcome in assay [7] was inactive.

Broadly, the AC50 is the midpoint of the concentration-response curve, whichever way the signal moves.
